Consider 1 compound from ChEMBL document CHEMBL2218924, “A broad activity screen in support of a chemogenomic map for kinase signalling research and drug discovery” (Biochem J, 2013).

Structures are written as SMILES.

Experiment [1] addresses T1, Serine/threonine-protein kinase TBK1 (Homo sapiens) (UniProt Q9UHD2).
T1 sequence (whole entry): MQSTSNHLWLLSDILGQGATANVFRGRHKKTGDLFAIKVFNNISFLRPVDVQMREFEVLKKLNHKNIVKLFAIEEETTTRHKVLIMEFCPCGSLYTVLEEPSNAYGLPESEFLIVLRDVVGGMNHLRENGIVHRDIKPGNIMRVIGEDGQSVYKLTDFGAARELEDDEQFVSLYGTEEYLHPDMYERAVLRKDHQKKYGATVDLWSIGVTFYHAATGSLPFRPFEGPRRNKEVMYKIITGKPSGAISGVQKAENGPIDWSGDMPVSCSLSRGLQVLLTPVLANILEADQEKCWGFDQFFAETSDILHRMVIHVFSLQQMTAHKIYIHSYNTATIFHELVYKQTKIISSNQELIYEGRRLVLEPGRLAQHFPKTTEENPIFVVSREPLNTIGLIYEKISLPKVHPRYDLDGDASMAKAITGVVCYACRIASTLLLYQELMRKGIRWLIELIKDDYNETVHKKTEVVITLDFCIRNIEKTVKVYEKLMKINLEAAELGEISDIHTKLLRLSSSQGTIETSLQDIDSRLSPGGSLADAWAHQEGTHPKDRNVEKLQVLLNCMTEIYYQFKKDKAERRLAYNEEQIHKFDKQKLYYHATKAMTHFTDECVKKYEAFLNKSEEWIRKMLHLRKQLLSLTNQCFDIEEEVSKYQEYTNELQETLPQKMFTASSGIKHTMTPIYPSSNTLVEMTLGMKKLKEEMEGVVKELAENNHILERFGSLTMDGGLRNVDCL
To be noted: at 1 µM.

Experiment [2] addresses T1, Serine/threonine-protein kinase TBK1 (Homo sapiens). Particulars: at 10 µM.
In experiment [3] the target is T2, TGF-beta receptor type-1 (Homo sapiens) (UniProt P36897).
T2 sequence (whole entry): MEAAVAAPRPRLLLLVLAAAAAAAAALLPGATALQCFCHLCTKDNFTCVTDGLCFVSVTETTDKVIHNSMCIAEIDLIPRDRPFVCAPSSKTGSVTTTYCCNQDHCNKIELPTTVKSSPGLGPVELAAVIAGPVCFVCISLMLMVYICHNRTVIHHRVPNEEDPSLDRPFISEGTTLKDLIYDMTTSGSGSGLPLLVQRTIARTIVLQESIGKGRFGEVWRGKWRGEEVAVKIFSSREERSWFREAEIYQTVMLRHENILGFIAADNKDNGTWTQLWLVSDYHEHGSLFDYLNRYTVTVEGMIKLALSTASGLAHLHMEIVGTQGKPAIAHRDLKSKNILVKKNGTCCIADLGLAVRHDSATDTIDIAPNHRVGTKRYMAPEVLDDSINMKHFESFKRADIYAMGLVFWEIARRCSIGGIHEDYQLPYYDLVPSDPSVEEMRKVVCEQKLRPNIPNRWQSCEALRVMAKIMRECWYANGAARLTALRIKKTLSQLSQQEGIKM
Particulars: at 1 µM.

Experiment [4] concerns the target T2, TGF-beta receptor type-1 (Homo sapiens). To be noted: at 10 µM.
The target in experiment [5] is Insulin-like growth factor 1 receptor (Homo sapiens) (UniProt P08069). Particulars: at 1 µM.
Sequence of Insulin-like growth factor 1 receptor (Homo sapiens) (P08069 31-736 limits assumed): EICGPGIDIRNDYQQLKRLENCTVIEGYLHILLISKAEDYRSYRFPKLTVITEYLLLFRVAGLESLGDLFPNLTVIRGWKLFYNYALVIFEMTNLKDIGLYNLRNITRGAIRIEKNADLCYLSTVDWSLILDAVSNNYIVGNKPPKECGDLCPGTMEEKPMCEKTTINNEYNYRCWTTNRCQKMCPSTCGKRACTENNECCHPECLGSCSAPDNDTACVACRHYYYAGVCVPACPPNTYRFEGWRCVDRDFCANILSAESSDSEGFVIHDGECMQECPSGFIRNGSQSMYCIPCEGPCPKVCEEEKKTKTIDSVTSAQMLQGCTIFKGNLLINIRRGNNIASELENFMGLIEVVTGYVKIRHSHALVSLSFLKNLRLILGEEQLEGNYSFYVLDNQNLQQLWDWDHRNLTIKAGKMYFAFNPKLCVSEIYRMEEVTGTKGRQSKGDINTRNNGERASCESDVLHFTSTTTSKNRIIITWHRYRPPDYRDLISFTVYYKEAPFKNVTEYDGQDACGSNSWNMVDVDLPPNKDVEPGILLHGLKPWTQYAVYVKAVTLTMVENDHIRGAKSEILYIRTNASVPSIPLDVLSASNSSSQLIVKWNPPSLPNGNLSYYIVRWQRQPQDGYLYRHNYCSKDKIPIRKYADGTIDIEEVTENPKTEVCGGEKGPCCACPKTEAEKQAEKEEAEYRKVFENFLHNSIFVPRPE
Sequence of Insulin-like growth factor 1 receptor (Homo sapiens) (P08069 741-1367 limits assumed): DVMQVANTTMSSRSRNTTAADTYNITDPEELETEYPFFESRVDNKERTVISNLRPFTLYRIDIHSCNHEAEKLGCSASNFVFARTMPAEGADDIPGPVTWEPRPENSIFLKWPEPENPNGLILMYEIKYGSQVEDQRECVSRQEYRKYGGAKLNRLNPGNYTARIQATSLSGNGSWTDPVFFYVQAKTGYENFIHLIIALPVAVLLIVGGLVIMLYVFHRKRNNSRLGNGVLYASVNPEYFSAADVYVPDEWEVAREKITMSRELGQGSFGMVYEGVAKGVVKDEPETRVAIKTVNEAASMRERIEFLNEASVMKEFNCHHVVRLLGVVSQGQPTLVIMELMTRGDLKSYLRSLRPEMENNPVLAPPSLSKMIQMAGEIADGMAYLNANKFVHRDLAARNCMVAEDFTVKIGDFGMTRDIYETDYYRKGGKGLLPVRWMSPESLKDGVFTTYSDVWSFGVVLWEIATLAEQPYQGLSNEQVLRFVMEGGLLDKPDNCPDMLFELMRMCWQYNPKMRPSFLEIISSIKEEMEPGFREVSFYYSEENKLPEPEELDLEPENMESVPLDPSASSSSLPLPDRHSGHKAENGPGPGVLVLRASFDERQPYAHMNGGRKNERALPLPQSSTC
Experiment [6] has the same target. To be noted: at 10 µM.
Experiment [7] has as its target T3, Inhibitor of nuclear factor kappa-B kinase subunit alpha (Homo sapiens) (UniProt O15111).
T3 sequence (whole entry): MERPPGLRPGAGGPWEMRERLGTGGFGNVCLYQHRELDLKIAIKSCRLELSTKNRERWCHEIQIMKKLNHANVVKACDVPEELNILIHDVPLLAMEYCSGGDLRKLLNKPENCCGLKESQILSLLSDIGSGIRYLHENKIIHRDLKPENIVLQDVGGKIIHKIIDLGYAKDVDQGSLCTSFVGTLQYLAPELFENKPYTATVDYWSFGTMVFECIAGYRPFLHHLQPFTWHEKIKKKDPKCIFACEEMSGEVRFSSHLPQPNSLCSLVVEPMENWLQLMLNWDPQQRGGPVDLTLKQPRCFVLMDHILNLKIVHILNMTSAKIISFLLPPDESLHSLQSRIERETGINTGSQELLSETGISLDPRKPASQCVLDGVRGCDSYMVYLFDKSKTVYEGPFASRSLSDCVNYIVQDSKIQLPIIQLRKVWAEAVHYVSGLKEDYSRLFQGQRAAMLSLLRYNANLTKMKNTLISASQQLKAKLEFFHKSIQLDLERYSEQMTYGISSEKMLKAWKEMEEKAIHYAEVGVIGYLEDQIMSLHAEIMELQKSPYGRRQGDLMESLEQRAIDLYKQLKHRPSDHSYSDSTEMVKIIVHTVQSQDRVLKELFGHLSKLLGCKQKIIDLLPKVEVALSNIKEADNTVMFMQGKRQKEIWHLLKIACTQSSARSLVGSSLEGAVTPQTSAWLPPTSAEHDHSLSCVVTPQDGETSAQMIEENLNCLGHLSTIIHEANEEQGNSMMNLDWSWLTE
To be noted: at 1 µM.

Experiment [8] has as its target T3, Inhibitor of nuclear factor kappa-B kinase subunit alpha (Homo sapiens). To be noted: at 10 µM.
The target in experiment [9] is T4, Inhibitor of nuclear factor kappa-B kinase subunit beta (Homo sapiens) (UniProt O14920).
T4 sequence (whole entry): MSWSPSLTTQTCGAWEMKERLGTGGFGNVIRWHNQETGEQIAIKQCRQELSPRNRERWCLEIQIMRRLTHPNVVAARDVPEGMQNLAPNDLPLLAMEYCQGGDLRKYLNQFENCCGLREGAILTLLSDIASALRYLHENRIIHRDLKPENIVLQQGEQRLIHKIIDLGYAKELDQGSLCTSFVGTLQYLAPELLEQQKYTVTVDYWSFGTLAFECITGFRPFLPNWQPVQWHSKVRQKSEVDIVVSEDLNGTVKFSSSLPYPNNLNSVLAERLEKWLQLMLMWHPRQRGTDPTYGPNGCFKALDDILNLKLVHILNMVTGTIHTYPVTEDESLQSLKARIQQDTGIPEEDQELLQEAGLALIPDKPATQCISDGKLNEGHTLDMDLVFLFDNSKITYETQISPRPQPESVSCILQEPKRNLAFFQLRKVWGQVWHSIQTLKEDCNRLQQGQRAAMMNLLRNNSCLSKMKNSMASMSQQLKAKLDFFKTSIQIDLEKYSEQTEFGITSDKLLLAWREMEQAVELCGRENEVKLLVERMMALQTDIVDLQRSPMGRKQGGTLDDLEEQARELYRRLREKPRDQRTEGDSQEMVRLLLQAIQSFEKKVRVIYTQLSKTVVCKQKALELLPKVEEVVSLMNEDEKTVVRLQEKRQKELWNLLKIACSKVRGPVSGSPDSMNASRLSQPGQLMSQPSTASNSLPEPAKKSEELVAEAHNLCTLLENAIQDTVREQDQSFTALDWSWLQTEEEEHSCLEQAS
To be noted: at 1 µM.

Experiment [10] addresses T4, Inhibitor of nuclear factor kappa-B kinase subunit beta (Homo sapiens). To be noted: at 10 µM.

On to `Nc1nc(Nc2ccc(S(N)(=O)=O)cc2)nn1C(=S)Nc1c(F)cccc1F`, for which the residual activity (usually the signal under treatment as a percentage of the control signal) in experiment [1] was -1%; in experiment [2], -2%; in experiment [3], 13%; in experiment [4] it was 2%; in [5], 74%; in experiment [6] it was 83%. The residual activity in [7] stood at 10%; in experiment [8], 1%; in [9], 33%; in [10], 6%.
